The list is not random: actives were taken first. Their share in the collection is about 19%.
HT1080NT lethal = kills 2HG-producing HT-1080-NT fibrosarcoma cells. HT-1080-NT fibrosarcoma viability, CellTiter-Glo ATP luminescence, 48 h. Potency, µM (highest dose often 46.1 µM), without a hit: at the top dose activity, negative = less viability, most hits filed as cytotoxic. hit rate 1.6% among 360,000. AID 686970;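 further: NT is the 2HG producing partner of a matched IDH1 knockdown line; potency means the concentration at half of the fitted maximal effect; 0% = DMSO-treated cells and -100% = media-only wells without cells; nearly all actives have a fitted effect of over 55% in size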
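Viability of the 2HG-overproducing fibrosarcoma line after 48 hours of compound exposure at 37 degrees C was determined by luminescence with CellTiter-Glo, and concentration-effect curves were then fitted and categorized.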
IL1B secr inh = inflammasome signaling inhibition, IL-1 beta readout | THP-1 LPS/ATP IL-1B secretion, AlphaLISA, 16 h; hits give low values | AID 743279 | activity change, % at 57.5 µM | hit rate 4.7% among 360,000; in the data active means activity change below about -50%; inconclusive means mostly about -30% to -49%
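THP-1 cells pretreated 1 hr with compounds (up to 57.5 uM final), then stimulated with LPS (250 ng/mL final) plus ATP (1.25 mM final); secreted IL-1B measured by AlphaLISA after 16 hr, decreased signal indicating inhibition.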
TDP1 cell noCPT = qHTS for Inhibitors of human tyrosyl-DNA phosphodiesterase 1 (TDP1): qHTS in cells in absence of CPT; DT40 Tdp1-/- hTDP1 cells, no CPT, ATP luminescence, 48 h; Potency, µM (titrated, usually from 46.2 µM), for the others: top-dose activity change, negative = growth inhibition, actives largely listed as inhibitors; hit rate 15% among 420,000; further: potency means the concentration at half of the fitted maximal effect; nearly all actives have a fitted effect of over 55% in size
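Chicken DT40 Tdp1-/- cells stably complemented with human TDP1 were seeded at 400 cells/well with DMSO in place of 20 nM camptothecin. After compound pinning, cells grew at least 48 hr at 37 °C; viability read by CellTiter-Glo luminescence.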
HT1080 IDH1KD tx = toxicity to HT-1080 IDH1 knockdown cells (counter line); hit rate 2% among 360,000; AID 686971; Potency, µM (highest dose often 46.1 µM), for inactives: at the highest dose activity, negative = toxicity, hits mostly cytotoxic; HT-1080 IDH1 knockdown viability, ATP luminescence, 48 h;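 further: potency means the concentration at half of the fitted maximal effect; 0% = DMSO wells and -100% = cell-free medium wells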
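Viability of IDH1-knockdown HT-1080 fibrosarcoma cells was assessed by CellTiter-Glo after 48 h at 37 °C with titrated compound; concentration-effect curves were classified by fit quality and response size.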
DT40 TDP1 CPT = DT40-hTDP1 cell growth loss with CPT | hit rate 12% among 420,000 | chicken DT40 Tdp1-/-;hTDP1 cells + 20 nM CPT, ATP luminescence, 48 h | Potency, µM (highest dose often 46.2 µM), without a hit: at the top dose activity change, negative = growth inhibition, hits mostly inhibitors; further: potency means the concentration at half of the fitted maximal effect; nearly all actives have a fitted effect of over 55% in size
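Chicken DT40 Tdp1-/- cells complemented with human TDP1, 400 cells/well, exposed to compounds plus 20 nM camptothecin for at least 48 h at 37 C; viability read as ATP content by CellTiter-Glo luminescence.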
Starred values were filed as active, the others as inactive. Unless noted, the call rests on the fitted dose curve; in most records, active means well fitted curve in the direction sought with a large enough effect; inconclusive means small, poorly fitted or top-dose-only effect, or another doubt; inactive means no such curve, though single readings can be large; an effect the other way counts as inactive or inconclusive. Unless noted, on the % scale 0 is the no-effect control and ±100 the full control effect.

What do the screens show for `Cc1ccc(C(=O)c2ccccc2C(=O)O)cc1C`?
HT1080NT lethal: 15%; IL1B secr inh: 18; TDP1 cell noCPT: 0%; HT1080 IDH1KD tx: 15%; DT40 TDP1 CPT: 9%

How did Cc1ccccc1C(=O)NC1(C(F)(F)F)N=C(c2ccccc2)N(Cc2ccccc2)C1=O (stereo not given) do in these assays?
TDP1 cell noCPT: 23µM*; DT40 TDP1 CPT: 23µM*

What do the screens show for `O=CC1=C(c2ccccc2)Oc2ccccc2O1`?
HT1080NT lethal: inconclusive; IL1B secr inh: -102*; TDP1 cell noCPT: inconclusive; HT1080 IDH1KD tx: 16µM*; DT40 TDP1 CPT: inconclusive

What do the screens show for `O=C(CSc1nc2ccccc2nc1N1CCCC1)Nc1ccc(F)cc1`?
HT1080NT lethal: 0%; IL1B secr inh: -12; TDP1 cell noCPT: inconclusive; HT1080 IDH1KD tx: 12%; DT40 TDP1 CPT: inconclusive

What do the screens show for `Cc1ccc(C(=O)CC2(O)C(=O)N(CCc3ccccc3)c3ccc(Br)cc32)o1` (stereo not given)?
HT1080NT lethal: -13%; IL1B secr inh: -19; TDP1 cell noCPT: 16µM*; HT1080 IDH1KD tx: -18%; DT40 TDP1 CPT: inconclusive

What do the screens show for `COc1cc(CN2CCN(C(=O)c3ccccc3F)CC2)cc(OC)c1OC`?
HT1080NT lethal: 6%; IL1B secr inh: -6; TDP1 cell noCPT: inconclusive; HT1080 IDH1KD tx: -2%; DT40 TDP1 CPT: -5%

How did CCOC(=O)c1cccc(NC(=O)CCc2nc(-c3ccccc3F)no2)c1 do in these assays?
HT1080NT lethal: -20%; IL1B secr inh: 7; TDP1 cell noCPT: inconclusive; HT1080 IDH1KD tx: -2%; DT40 TDP1 CPT: 23µM*

How did CCCc1cc(=O)oc2c(C)c(O[C@@H]3O[C@H](CO)[C@@H](O)[C@H](O)[C@H]3O)ccc12 do in these assays?
HT1080NT lethal: -13%; IL1B secr inh: -11; TDP1 cell noCPT: 7.3µM*; HT1080 IDH1KD tx: -9%; DT40 TDP1 CPT: inconclusive

What do the screens show for `CCOC(=O)c1c(NC(=O)/C=C/c2ccc(OCC)cc2)sc2c1CCC2`?
TDP1 cell noCPT: -13%; DT40 TDP1 CPT: 8%

Results for COC(=O)c1c(NC(=O)Cc2ccccc2)sc2c1C(C(=O)OC)CC2 (stereo not given) ?
HT1080NT lethal: 17%; IL1B secr inh: -25; TDP1 cell noCPT: inconclusive; HT1080 IDH1KD tx: 0%; DT40 TDP1 CPT: inconclusive

How did CCN(CC)S(=O)(=O)c1cc(-c2nnc(Nc3ccc(OC)c(C(N)=O)c3)c3ccccc23)ccc1C do in these assays?
TDP1 cell noCPT: inconclusive; DT40 TDP1 CPT: 18µM*

How did OCC1(Cc2ccccc2)CCN(Cc2cnc(-c3cccc4ccccc34)nc2)CC1 do in these assays?
HT1080NT lethal: -7%; IL1B secr inh: -57*; TDP1 cell noCPT: inconclusive; HT1080 IDH1KD tx: -5%; DT40 TDP1 CPT: inconclusive

Screens: PubChem, National Center for Advancing Translational Sciences (NCATS)
